Values without a mark were called inactive. How the calls were made is not given here.
Each molecule was assayed against Pantothenate synthetase (Mycobacterium tuberculosis (strain ATCC 25618 / H37Rv)) (UniProt P9WIL5) (assay: Coupled enzyme confirmation of inhibitors against recombinant Mtb PanC (AID 375;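 further: 0% = full reaction with vehicle and 100% = no enzyme background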)). Details: coupled enzyme assay; at 10 µM, stronger effect = higher value.
Sequence of Pantothenate synthetase (Mycobacterium tuberculosis (strain ATCC 25618 / H37Rv)) (P9WIL5 whole entry, looked up): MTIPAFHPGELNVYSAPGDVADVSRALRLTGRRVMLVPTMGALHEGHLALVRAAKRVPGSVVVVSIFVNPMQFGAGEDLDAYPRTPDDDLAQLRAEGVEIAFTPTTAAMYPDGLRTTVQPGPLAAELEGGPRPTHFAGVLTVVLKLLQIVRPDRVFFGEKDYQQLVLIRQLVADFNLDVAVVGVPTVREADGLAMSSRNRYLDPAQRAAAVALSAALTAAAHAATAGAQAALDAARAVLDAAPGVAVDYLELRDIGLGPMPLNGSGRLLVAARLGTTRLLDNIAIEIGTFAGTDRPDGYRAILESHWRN
With `O=C(CN1C(=O)c2ccccc2S1(=O)=O)Nc1ccc(S(=O)(=O)N2CCCCCC2)cc1` the inhibition was 6%. Work on `COc1ccc(C2CC(c3ccc(OC)cc3)n3nc(N)nc3N2)cc1` (stereo not given) yielded an inhibition of 0%. `COc1ccc(-c2nnc(SCC(=O)Nc3ccc(Cl)cc3)n2C)cc1` gave an inhibition of 0%. In the case of `Cn1nc(-c2ccc(C(=O)NCC3CCCO3)cc2)c2ccccc2c1=O` (stereo not given), the inhibition is reported as 4%. `CC(=O)C1=C(C)OC(N)=C(C#N)C1c1ccncc1` (stereo not given) was tested, and the inhibition was 0%. Work on `O=C(Nc1ccc2c(c1)OCCO2)C1CCCN1S(=O)(=O)c1cccc2cccnc12` (stereo not given) yielded an inhibition of 0%. `Cc1cc2c(cc1C)C(=O)NC(C)(C)C2` showed an inhibition of 0%. Work on `Cc1cc(NC(=O)c2cc(-c3ccco3)on2)n(-c2ccccc2)n1` yielded an inhibition of 0%. In the case of `COc1cccc(N2CCN(Cc3nc(N)nc(Nc4ccccc4)n3)CC2)c1`, the inhibition is reported as 0%. Molecule `Cc1nc(CNS(=O)(=O)c2cccc(F)c2)cs1` has an inhibition of 0%. In the case of `CCOC(=O)c1cnc(SCC)[nH]c1=O`, the inhibition is reported as 0%. `N#CC1=C(SCC(=O)NC23CC4CC(CC(C4)C2)C3)NC(=O)C(C#N)C12CCCCC2` (stereo not given) was tested, and the inhibition was 0%. `O=S(=O)(c1ccc(F)c(Cl)c1)N1CCCC1` was tested, and the inhibition was 0%. `COc1cc(OC)cc(-c2nnc(Nc3nc4c(F)cccc4s3)o2)c1` gave an inhibition of 12%. For `CCOC(=O)N1CCC(NC(=O)c2ccc3c(c2)N(CC)CCS3)CC1`, the inhibition was 5%. `CC(C)COc1ccc(-c2nnn(CC(=O)N3CCCC3)n2)cc1` was tested, and the inhibition was 0%. Molecule `Cc1ccccc1NS(=O)(=O)c1ccc(NC(=O)c2ccco2)cc1` has an inhibition of 0%. `O=C(c1ccc(=O)[nH]c1)N(Cc1ccco1)C1(C(=O)NC2CCCC2)CCCCC1` was tested, and the inhibition was 0%. Work on `Cn1cccc1C1NC(=O)c2c(sc3c2CCC(C(C)(C)C)C3)N1` (stereo not given) yielded an inhibition of 3%. `Cc1ccc(Nc2nc(N)nc(CN3CCCCCC3)n2)cc1` was tested, and the inhibition was 2%. `Nc1nc(N2C(=O)C3CC=CCC3C2=O)nn1-c1ccccc1` (stereo not given) was tested, and the inhibition was 0%. `O=S(=O)(NCCc1ccncc1)c1cc(Br)ccc1F` was tested, and the inhibition was 0%. `CCOc1ccc2c(O)csc2c1` was tested, and the inhibition was 0%. `CN(C(=O)C1CCOC1)c1nnc(-c2cccnc2)s1` (stereo not given) showed an inhibition of 0%. With `COC(=O)C1=C(C)n2nnnc2NC1c1ccc(Cl)cc1` (stereo not given) the inhibition was 2%. `O=C(O)CN1C(=O)CNC1=O` gave an inhibition of 0%. Work on `CSc1nc2ccc(S(=O)(=O)N3CCOCC3)cc2s1` yielded an inhibition of 4%. `O=C(COC(=O)c1cnccn1)c1ccc(OC(=O)c2ccccc2)cc1` gave an inhibition of 0%. Molecule `Cc1ccc(CS(=O)(=O)CCC(=O)NCC2CCCO2)cc1` (stereo not given) has an inhibition of 0%. For `CCOc1ccc(C(=O)N2CCN(C(=O)c3ccco3)CC2)cc1OCC`, the inhibition was 1%. Work on `O=C1CN(C(=O)CN2CCCC2)C(c2ccccc2)c2cc(Br)ccc2N1` (stereo not given) yielded an inhibition of 0%. For `O=C(CCn1nc(-c2ccccc2)ccc1=O)N1CCCC1`, the inhibition was 0%. `O=C(CSc1nc2ccccc2[nH]1)c1ccc2c(c1)OCO2` was tested, and the inhibition was 0%. With `CCS(=O)(=O)Nc1ccc(C(=O)CC2(O)C(=O)Nc3ccccc32)cc1` (stereo not given) the inhibition was 14%. `N#Cc1cnc(SCCc2ccccc2)nc1N` gave an inhibition of 0%. With `COc1cccc(NC(=O)C2C3C=CC4(O3)C2C(=O)N(C(C)C)C4C(=O)NC2CCCCC2C)c1` (stereo not given) the inhibition was 2%. Molecule `CCCCSc1nc2c(cnn2-c2ccc(Cl)cc2)c(=O)[nH]1` has an inhibition of 0%. `CCN(CCCNC(=O)C1CCCN(S(=O)(=O)c2cnc[nH]2)C1)c1ccccc1` (stereo not given) gave an inhibition of 1%. Work on `COc1ccccc1N1CCN(C(=O)C2CCN(S(=O)(=O)c3ccc(F)cc3)CC2)CC1` yielded an inhibition of 0%. For `Cc1cc(C)cc(-n2ccnc2SCC(=O)Nc2ccc3c(c2)OCCO3)c1`, the inhibition was 0%.
